# Where “and” joins values, the source holds several entries; their conditions need not be identical. Equal entries are not always repeated. Values without a mark were called inactive.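 The calls were made as follows: active = compounds whose cell count with miR-34 switched on is under 0.7 times the count with it off; inactive = the rest.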
# Assay: viability loss with induced miR-34 in A549 – imaging, A549 dox-inducible miR-34, nuclei and caspase counts, primary screen (AID 1347080); also: test concentration not given here
# Details: A549 miR-34 inducible, Hoechst nuclei count, 48 h; active compounds read low
row,Structure (SMILES),fold change
1,C[C@H](N)Cc1cccc(C(F)(F)F)c1,0.951
2,CCCCC/C=C\C/C=C\CCCCCCCC(=O)NCCO,1.09 and 1.06
3,C=CCN1C[C@@H](C)N([C@H](c2ccc(C(=O)N(CC)CC)cc2)c2cccc(OC)c2)C[C@@H]1C,1.1
4,N#CC(=Cc1ccc(O)c(O)c1)C(N)=S,0.981
5,N[C@@]1(C(=O)O)CC[C@@H](C(=O)O)C1,1.04
6,CCCC[C@H]1C(=O)O[C@H](C)[C@H](NC(=O)c2cccc(NC=O)c2OC)C(=O)O[C@@H](C)[C@@H]1OC(=O)CC(C)C,1.28
7,CCNC(=O)[C@H]1O[C@@H](n2cnc3c(N)ncnc32)C(O)[C@H]1O (some centres undefined),1.03
8,CCCCC/C=C\C/C=C\C/C=C\CCCCCCC(=O)NCCO,0.972 and 1.13
9,CCCCCCCCCCCCCCCCOC[C@@H](COP(=O)([O-])OCC[N+](C)(C)C)OC(C)=O,0.883
10,O=C(NC1CN2CCC1CC2)c1cc2ccoc2cn1 (centres undefined),0.991
11,C[C@@H]1O[C@H](C[N+](C)(C)C)C[C@H]1O,1.05
12,COC[C@H]([C@@H](O)[C@@H](O)C(=O)NCC[C@@H](C)c1nc(/C=C/C[C@H]2OC3(C[C@H](O)[C@H]2C)OC([C@@H](C[C@@H](O)[C@@H](C)[C@@H](O)[C@@H](C)/C=C(C)/C(C)=C/C=C/C(C)=C\C#N)OC)[C@@H](OP(=O)(O)O)C3(C)C)co1)N(C)C (some centres undefined),0.801
13,CCCCC[C@@H](/C=C/C=C\CCCCCCCC(=O)O)OO,0.981
14,C=CCN1CCC23c4c5ccc(O)c4O[C@H]2C(=O)CC[C@@]3(O)C1C5 (some centres undefined),1.07
15,CCCCC/C=C\C/C=C\C/C=C\C/C=C\CCCC(=O)NCCO,0.996 and 0.983
16,CC(C)(O)[C@H]1O[C@H]2CC[C@@]3(C)[C@@](O)(CC[C@H]4Cc5c([nH]c6ccccc56)[C@@]43C)C2=CC1=O,1.09
17,CCCCC/C=C\C[C@@H](/C=C/C=C\C/C=C\CCCC(=O)O)OO,0.888
18,N#CC(C#N)=Cc1ccc(O)cc1,1.08
19,CCCCC/C=C\C/C=C\C/C=C\C=C\[C@H](CCCC(=O)O)OO,0.99
20,CC(N)c1cccc(Cl)c1Cl (centres undefined),1.05

row,Structure (SMILES),fold change
1,CN1CCC[C@@H]1Cc1c[nH]c2ccc(Nc3ncccc3[N+](=O)[O-])cc12,1.01
2,Oc1ccc2c3c1O[C@H]1c4[nH]c5ccccc5c4C[C@@]4(O)C(C2)N(CC2CC2)CCC314 (some centres undefined),1.01
3,COc1cc(C(O)CN)ccc1O (centres undefined),1.05
4,C[C@@H]1O[C@@H](O[C@H]2C[C@@H](O)[C@]3(CO)[C@@H]4C(CC[C@]3(O)C2)[C@@]2(O)CC[C@H](C3COC(=O)C3)[C@@]2(C)C[C@H]4O)[C@H](O)[C@H](O)[C@H]1O (some centres undefined),0.861
5,CN1CC[C@@]2(C)c3cc(OC(=O)Nc4ccccc4)ccc3N(C)[C@@H]12,0.963
6,CCCCCC1OC1C/C=C\CCCCCCCC(=O)O (centres undefined),0.986
7,c1ccc2cc(CC3=NCCN3)ccc2c1,1.06
8,CC(C)(C)OC(=O)NC1[C@H]2CNC[C@@H]12 (some centres undefined),1.05
9,NC1CC1c1ccccc1 (centres undefined),0.977 and 0.888
10,NC(CCP(=O)(O)O)C(=O)O (centres undefined),1.04
11,CCCCC/C=C\C/C=C\C/C=C\C/C=C\CCCC(N)=O,1.05 and 1.02
12,CCCCC[C@@H](/C=C/C=C\C/C=C\C/C=C\CCCC(=O)O)OO,0.973
13,COc1ccc2c(c1)C13CCCCC1C(C2)N(C)CC3 (centres undefined),1.04
14,C=CCN1CC[C@]23CCCCC2[C@H]1Cc1ccc(O)cc13 (some centres undefined),1.09
15,CCCCC/C=C\C=C\[C@H](CCCCCCCC(=O)O)OO,0.93
16,O=C1CC[C@@]2(O)C3Cc4ccc(O)c5c4C2(CCN3CC2CC2)[C@H]1O5 (some centres undefined),1.1
17,NC(CP(=O)(O)O)C(=O)O (centres undefined),1.01
18,C[C@]12Cc3cn4c(nc3C=C1CCC1C2CC[C@@]2(C)[C@H]1CC[C@@]2(O)C#N)nc1ccccc14 (some centres undefined),1.02
19,CCCCC/C=C\C/C=C\C/C=C\C/C=C\CCCCCC(=O)NCCO,1.02 and 1.04

# Source: PubChem BioAssay
